Calls of active or inactive are those of the source. The calls were made as follows: active = hit-call score of the fitted dose curve at least 0.9, where 1 is the maximum; inactive = score below 0.9.

One may read the AC50 as the concentration at which the activity in the assay is half-maximal.

Experiment [1] is described as follows: ATG_CRE_CIS: Attagene CIS-FACTORIAL HepG2 Assay for human cAMP Responsive Element (CRE) binding protein 3 (AID 2282926). The note with it: HepG2 CRE cis-reporter, Attagene multiplexed mRNA; actives raise or lower the signal. Summed up: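 Endogenous CRE-binding activity in HepG2 is reported through a cis-regulated transfected reporter. Following a day of exposure, mRNA levels are determined by reverse transcription PCR and fluorescent fragment analysis; fits run in both directions versus DMSO.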

Experiment [2] concerns the target CCAAT/enhancer-binding protein beta (Homo sapiens) (UniProt P17676). As to the kind of experiment: ATG_C_EBP_CIS: Attagene CIS-FACTORIAL HepG2 Assay for human CCAAT/Enhancer Binding Protein (C/EBP) beta (AID 2282927). The note with it: HepG2 Attagene cis-factorial transcription factor reporter; actives raise or lower the signal. The gist of the method:
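HepG2, transient MRTU transfection, 24 h treatment. RT-PCR plus CE fluorescence; DMSO negative control, bidirectional fit.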

A short description of experiment [3]: ATG_CMV_CIS: Attagene CIS-FACTORIAL HepG2 Assay for human CMV (Internal Marker) (AID 2282928).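 Also: endpoint acts as a background internal control marker rather than a target.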 Particulars: HepG2 CMV promoter reporter, transcription factor profiling; actives raise or lower the signal. Summed up: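 Cell system: HepG2, transiently transfected multiple reporter units under cis promoters. Exposure: 24 h. Detection: RT-PCR, FAM labeling, HpaI digestion, capillary electrophoresis. Analysis: bidirectional, DMSO baseline.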

Experiment [4] is described as follows: ATG_DR4_LXR_CIS: Attagene CIS-FACTORIAL HepG2 Assay for human Liver X Receptor (LXR), DR4 submotif (AID 2282929). The note with it: HepG2 Attagene DR4 cis-reporter, mRNA transcription; actives raise or lower the signal. The gist of the method:
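Fluorescence intensity of labelled reporter cDNA fragments, separated by capillary electrophoresis, gives the signal. HepG2 cells bearing cis-regulated reporter constructs were treated 24 h; activity fitted bidirectionally relative to DMSO negative control.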

Experiment [5] addresses Aryl hydrocarbon receptor (Homo sapiens) (UniProt P35869). Kind of experiment: ATG_Ahr_CIS: Attagene CIS-FACTORIAL HepG2 Assay for human Aryl Hydrocarbon Receptor (Ahr) (AID 2282930). Particulars: HepG2 AhR cis-factorial reporter transcription; actives raise or lower the signal. Summed up: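 Endogenous factor activity is tracked through cis-promoter reporter units transfected into HepG2 cells. Transcript levels at 24 h are read by fluorescent RT-PCR and capillary electrophoresis, with activity in either direction scored relative to DMSO.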

Experiment [6] can be described thus: ATG_AP_2_CIS: Attagene CIS-FACTORIAL HepG2 Assay for human Activator Protein 2 (AP-2) (AID 2282932). The note with it: HepG2 AP-2 cis-reporter, Attagene transcription factor profiling; actives raise or lower the signal. The gist of the method: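 HepG2 cells transiently transfected with cis-element reporter units and exposed for 24 h. Reporter mRNA measured by RT-PCR, FAM labelling, HpaI digestion and capillary electrophoresis. Changes in either direction fitted relative to DMSO.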

Experiment [7] is described as follows: ATG_BRE_CIS: Attagene CIS-FACTORIAL HepG2 Assay for human Bone Morphogenetic Protein (BMP) Response Element (BRE) (AID 2282933). The note with it: HepG2 BMP response element reporter, Attagene transcription factor profiling; actives raise or lower the signal. Summed up: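 Transient MRTU transfection of human HepG2 liver cells; 24 h compound treatment; total RNA isolated, reverse-transcribed, PCR-amplified, 6-FAM labelled, HpaI-cut, capillary electrophoresis. DMSO = negative control/baseline, bidirectional fit.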

Experiment [8] has as its target Transcription factor E2F1 (Homo sapiens) (UniProt Q01094). As to the kind of experiment: ATG_E2F_CIS: Attagene CIS-FACTORIAL HepG2 Assay for human E2F Transcription Factor 1 (AID 2282935). Particulars: HepG2 Attagene cis-reporter, E2F reporter RNA transcripts; actives raise or lower the signal. The gist of the method: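 Endogenous E2F1 activity read through cis-promoter reporter units transfected into HepG2. After 24 h compound treatment, reporter mRNA measured by RT-PCR, HpaI digestion and capillary electrophoresis. Bidirectional fit versus DMSO.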

Experiment [9] can be described thus: ATG_E_Box_CIS: Attagene CIS-FACTORIAL HepG2 Assay for human Enhancer Box (E-box) (AID 2282936). The note with it: HepG2 E-box cis-reporter transcription, actives raise or lower the signal. Summed up:
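HepG2 cells transiently transfected with multiplexed cis-element reporter units, dosed 24 h; reporter mRNA quantified by RT-PCR, 6-FAM labelling, HpaI digestion and capillary electrophoresis. E-box (USF1) signal fitted bidirectionally vs DMSO.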

Experiment [10] can be described thus: ATG_M_61_CIS: Attagene CIS-FACTORIAL HepG2 Assay for M61 Transcription Factor (Internal Marker) (AID 2282937). The note with it: HepG2 Attagene CIS-FACTORIAL M61 internal marker reporter; actives raise or lower the signal. The gist of the method: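 Endogenous transcription factor activity in HepG2 is read through transiently transfected cis-element reporter units. After 24 h dosing, RNA undergoes reverse transcription, PCR and primer extension with 6-FAM before capillary electrophoresis; DMSO-referenced bidirectional fit.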

Experiment [11] in a line: ATG_EGR_CIS: Attagene CIS-FACTORIAL HepG2 Assay for human Early Growth Response 1 (EGR1) (AID 2282938). The note with it: HepG2 Attagene CIS-FACTORIAL EGR reporter mRNA; actives raise or lower the signal. Summed up:
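Activity is taken as induction or loss of reporter mRNA versus DMSO, fitted bidirectionally. Transcripts from cis-regulated reporter units in transiently transfected HepG2 were measured after 24 h by RT-PCR with capillary electrophoresis.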

A short description of experiment [12]: ATG_M_19_CIS: Attagene CIS-FACTORIAL HepG2 Assay for M19 Transcription Factor (Internal Marker) (AID 2282939). Particulars: HepG2 Attagene CIS-FACTORIAL M19 internal marker reporter; actives raise or lower the signal. The gist of the method:
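Transfect HepG2 with MRTU reporter library → dose chemical, 24 h → isolate total RNA, reverse-transcribe with oligo(dT) → PCR, 6-FAM label, HpaI cut (2 h, 37 C) → capillary electrophoresis. Bidirectional fit vs DMSO.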

The nature of experiment [13]: ATG_ERE_CIS: Attagene CIS-FACTORIAL HepG2 Assay for Estrogen Response Element (ERE) (AID 2282940). The note with it: HepG2 ERE cis-reporter, Attagene RNA transcript; actives raise or lower the signal. The gist of the method: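 Transient MRTU transfection of human HepG2; cis-element promoters; 24 h dosing; total RNA → RT (oligo dT) → PCR → 6-FAM primer extension → HpaI digest → CE fluorescence. Bidirectional fit, DMSO baseline.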

A short description of experiment [14]: ATG_Ets_CIS: Attagene CIS-FACTORIAL HepG2 Assay for human Erythroblast Transformation Specific (ETS) (AID 2282941). The note with it: HepG2 ETS cis-reporter transcription, actives raise or lower the signal. The gist of the method:
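After transient cis-reporter transfection, HepG2 cells receive test chemical for 24 h. Reporter mRNA levels, measured by RT-PCR and capillary electrophoresis fluorescence, are analysed bidirectionally relative to the DMSO baseline.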

Experiment [15] has as its target Hepatocyte nuclear factor 3-beta (Homo sapiens) (UniProt Q9Y261). As to the kind of experiment: ATG_FoxA2_CIS: Attagene CIS-FACTORIAL HepG2 Assay for human Forkhead box A2 (FOXA2) (AID 2282942). The note with it: HepG2 cis-reporter transcription factor activity, 24 h; actives raise or lower the signal. Summed up:
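Reporter transcript induction is measured by fluorescence after capillary electrophoresis of RT-PCR products from HepG2 cells exposed 24 h. Cis-regulated reporter units report endogenous factor activity; curves fitted both directions against DMSO.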

The nature of experiment [16]: ATG_FoxO_CIS: Attagene CIS-FACTORIAL HepG2 Assay for human Forkhead box O (FoxO) (AID 2282943). The note with it: HepG2 Attagene cis-reporter, FoxO element, mRNA; actives raise or lower the signal. Summed up: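 Transfected HepG2 reporter cells exposed to test chemical for 24 h; reporter RNA measured by reverse transcription, PCR and fluorescent capillary electrophoresis; curves fitted for increases and decreases against DMSO.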

The nature of experiment [17]: ATG_GATA_CIS: Attagene CIS-FACTORIAL HepG2 Assay for human GATA Binding Protein (AID 2282944). Particulars: HepG2 GATA cis-element reporter, Attagene multiplex mRNA; actives raise or lower the signal. Summed up: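 Transient MRTU transfection, HepG2, 24 h compound exposure. Total RNA → oligo(dT) RT → PCR → 6-FAM primer extension → HpaI cut → CE. Bidirectional fit vs DMSO.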

Experiment [18] is described as follows: ATG_AP_1_CIS: Attagene CIS-FACTORIAL HepG2 Assay for human Activator Protein 1 (AP-1) (AID 2282931). The note with it: HepG2 Attagene cis-factorial AP-1 reporter mRNA; actives raise or lower the signal. Summed up: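 Multiplexed HepG2 reporter assay, 24 h dosing. mRNA induction detected by RT-PCR plus capillary electrophoresis. Activity fitted in both directions against DMSO.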

Experiment [19] can be described thus: ATG_GLI_CIS: Attagene CIS-FACTORIAL HepG2 Assay for human Zinc Finger Protein GLI1 (AID 2282945). Particulars: HepG2, Attagene cis-factorial reporter mRNA, GLI element; actives raise or lower the signal. The gist of the method:
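Transiently transfected HepG2 cells report endogenous transcription factor activity via cis-element-driven reporter units. After 24 h compound exposure, reporter mRNA was measured by RT-PCR with capillary electrophoresis; bidirectional fitting against DMSO baseline.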

Experiment [20] has as its target Retinoic acid receptor alpha (Homo sapiens) (UniProt P10276). As to the kind of experiment: ATG_DR5_RAR_CIS: Attagene CIS-FACTORIAL HepG2 Assay for human Retinoic Acid Receptor Alpha (RARE), DR5 submotif (AID 2282934). The note with it: HepG2 Attagene cis-factorial RARE DR5 reporter, mRNA; actives raise or lower the signal. The gist of the method: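 After 24 h of chemical exposure, transiently transfected HepG2 cells were lysed for total RNA; the DR5-regulated reporter transcript was quantified via RT-PCR and capillary electrophoresis, with activity fitted bidirectionally against DMSO.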

Hepatocyte nuclear factor 3-beta (Homo sapiens), sequence (Q9Y261 whole entry, looked up): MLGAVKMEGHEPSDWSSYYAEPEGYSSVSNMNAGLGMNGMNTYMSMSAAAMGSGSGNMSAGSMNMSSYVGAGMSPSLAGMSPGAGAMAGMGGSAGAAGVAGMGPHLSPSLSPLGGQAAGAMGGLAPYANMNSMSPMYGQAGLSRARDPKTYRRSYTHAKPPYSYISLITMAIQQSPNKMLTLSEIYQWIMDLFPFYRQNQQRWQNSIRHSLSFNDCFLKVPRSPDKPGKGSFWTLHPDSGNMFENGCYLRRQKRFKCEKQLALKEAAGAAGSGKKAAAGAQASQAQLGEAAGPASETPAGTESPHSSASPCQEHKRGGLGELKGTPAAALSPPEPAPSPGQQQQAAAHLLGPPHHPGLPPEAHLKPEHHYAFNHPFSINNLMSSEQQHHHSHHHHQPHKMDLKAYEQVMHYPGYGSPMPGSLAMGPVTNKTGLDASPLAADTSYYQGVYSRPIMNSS
Transcription factor E2F1 (Homo sapiens), sequence (Q01094 whole entry, looked up): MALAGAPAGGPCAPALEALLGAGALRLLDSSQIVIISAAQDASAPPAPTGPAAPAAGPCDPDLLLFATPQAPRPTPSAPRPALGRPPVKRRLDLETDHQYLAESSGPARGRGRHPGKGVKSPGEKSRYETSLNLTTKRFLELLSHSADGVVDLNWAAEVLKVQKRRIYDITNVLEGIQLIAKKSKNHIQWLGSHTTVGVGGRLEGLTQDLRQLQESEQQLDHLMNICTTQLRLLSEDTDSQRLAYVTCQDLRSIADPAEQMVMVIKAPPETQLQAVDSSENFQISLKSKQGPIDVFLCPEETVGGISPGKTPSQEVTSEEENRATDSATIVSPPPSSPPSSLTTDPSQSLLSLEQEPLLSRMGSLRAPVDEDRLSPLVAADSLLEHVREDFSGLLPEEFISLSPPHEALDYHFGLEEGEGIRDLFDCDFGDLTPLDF
CCAAT/enhancer-binding protein beta (Homo sapiens), sequence (P17676 whole entry, looked up): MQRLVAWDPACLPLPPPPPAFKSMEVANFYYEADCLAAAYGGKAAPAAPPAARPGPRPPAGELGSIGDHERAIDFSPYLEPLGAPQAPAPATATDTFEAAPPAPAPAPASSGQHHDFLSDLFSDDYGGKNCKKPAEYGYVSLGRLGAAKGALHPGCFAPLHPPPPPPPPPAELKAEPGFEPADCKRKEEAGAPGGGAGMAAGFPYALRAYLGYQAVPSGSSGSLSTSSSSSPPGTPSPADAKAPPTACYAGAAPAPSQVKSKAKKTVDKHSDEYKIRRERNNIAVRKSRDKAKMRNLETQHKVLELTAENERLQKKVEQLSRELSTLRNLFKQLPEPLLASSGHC
Aryl hydrocarbon receptor (Homo sapiens), sequence (P35869 whole entry, looked up): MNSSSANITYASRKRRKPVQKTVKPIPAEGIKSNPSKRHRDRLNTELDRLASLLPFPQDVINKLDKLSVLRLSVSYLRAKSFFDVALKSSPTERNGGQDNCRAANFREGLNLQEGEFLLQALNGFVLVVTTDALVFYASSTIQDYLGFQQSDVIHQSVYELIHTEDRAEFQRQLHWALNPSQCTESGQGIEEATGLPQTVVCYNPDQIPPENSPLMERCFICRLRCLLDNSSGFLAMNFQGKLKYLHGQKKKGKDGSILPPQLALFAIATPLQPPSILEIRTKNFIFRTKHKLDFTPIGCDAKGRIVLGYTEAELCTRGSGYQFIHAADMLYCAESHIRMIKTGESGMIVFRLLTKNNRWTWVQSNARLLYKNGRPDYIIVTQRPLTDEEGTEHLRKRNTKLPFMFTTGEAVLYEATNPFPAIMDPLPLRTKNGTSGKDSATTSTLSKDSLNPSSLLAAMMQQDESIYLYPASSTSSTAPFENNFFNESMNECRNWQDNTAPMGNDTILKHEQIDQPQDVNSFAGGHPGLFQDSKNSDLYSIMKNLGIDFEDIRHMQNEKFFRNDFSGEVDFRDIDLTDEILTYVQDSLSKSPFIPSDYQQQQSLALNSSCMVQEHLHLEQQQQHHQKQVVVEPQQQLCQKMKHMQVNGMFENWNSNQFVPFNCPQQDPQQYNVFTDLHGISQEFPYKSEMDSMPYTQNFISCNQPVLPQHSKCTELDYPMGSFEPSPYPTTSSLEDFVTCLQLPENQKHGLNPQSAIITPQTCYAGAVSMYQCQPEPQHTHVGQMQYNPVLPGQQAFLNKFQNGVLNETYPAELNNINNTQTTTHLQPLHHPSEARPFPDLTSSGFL
Retinoic acid receptor alpha (Homo sapiens), sequence (P10276 whole entry, looked up): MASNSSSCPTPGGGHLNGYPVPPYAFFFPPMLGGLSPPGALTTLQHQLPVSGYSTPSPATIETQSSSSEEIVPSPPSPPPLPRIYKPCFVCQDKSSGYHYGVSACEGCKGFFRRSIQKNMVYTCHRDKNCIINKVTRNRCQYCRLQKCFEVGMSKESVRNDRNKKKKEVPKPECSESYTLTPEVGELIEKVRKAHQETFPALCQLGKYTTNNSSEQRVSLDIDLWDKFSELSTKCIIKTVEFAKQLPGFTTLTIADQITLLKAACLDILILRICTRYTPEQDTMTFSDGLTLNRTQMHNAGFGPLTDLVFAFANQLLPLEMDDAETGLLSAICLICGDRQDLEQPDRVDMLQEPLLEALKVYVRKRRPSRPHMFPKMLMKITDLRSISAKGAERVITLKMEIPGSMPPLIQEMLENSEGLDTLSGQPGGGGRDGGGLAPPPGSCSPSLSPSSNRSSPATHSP

As to `C=C(C)C(=O)O[C@H]1C[C@@H]2CC[C@@]1(C)C2(C)C`, the call in experiment [1], in [2], in experiment [6], in experiment [7], in experiment [10] and in [11] was inactive. The outcome in [12], in experiment [14], in experiment [15], in [16] and in experiment [17] was inactive. The AC50 in experiment [3] was 148 µM (active); in [4] it was 26.7 µM (active); in [5], 137 µM (active); in experiment [8] it was 100 µM (active); in experiment [9] it was 147 µM (active); in experiment [13], 60.7 µM (active).

Regarding `c1cc(C(c2ccc(OCC3CO3)cc2)c2ccc(OCC3CO3)cc2)ccc1OCC1CO1` (stereo unspecified), the AC50 in experiment [1] was 25.2 µM (active); in [3] it was 26.3 µM (active); in experiment [4], 53.2 µM (active); in experiment [18] it was 19.8 µM (active); in experiment [6], 8.7 µM (active); in [9], 100 µM (active). The concentration at half-maximal activity (AC50) in [11] is 8.73 µM (active); in [12] it was 175 µM (active); in experiment [15] it was 185 µM (active); in experiment [16] it was 167 µM (active); in experiment [17], 180 µM (active). Further, the result in [2], in experiment [5], in experiment [8], in experiment [10], in experiment [13] and in [14] was inactive.

Regarding `Cc1ccc(C(=O)O)o1`, the compound was classed as inactive in [1], in experiment [2], in [3], in experiment [4], in [18] and in [6]. Moreover, the outcome in [7], in [8], in [9], in [10], in experiment [11] and in experiment [12] was inactive. Further, the compound was classed as inactive in [14], in [16] and in experiment [17].

As for `Nc1cc(N)cc(C(=O)O)c1`, the outcome in experiment [1], in experiment [2], in experiment [3], in [4], in [18] and in experiment [6] was inactive. Also, the result in experiment [7], in [11], in experiment [12], in experiment [13], in [14] and in [15] was inactive. Besides, the outcome in experiment [16], in [17] and in experiment [19] was inactive.

For `CN(C)CCOCCN(C)C`, the outcome in experiment [1], in experiment [2], in experiment [3], in experiment [4], in experiment [18] and in experiment [6] was inactive. The outcome in experiment [7], in experiment [8], in [9], in experiment [10], in experiment [11] and in [12] was inactive. The compound was called inactive in experiment [14], in experiment [15], in experiment [16], in experiment [17] and in experiment [19].

Take `NCCCN1CCOCC1`: the result in [1], in experiment [2], in experiment [3], in experiment [4], in experiment [18] and in experiment [6] was inactive. Besides, the outcome in experiment [7], in experiment [8], in [10], in [11], in experiment [12] and in [13] was inactive. The compound was called inactive in [14], in [15], in experiment [16], in experiment [17] and in experiment [19].

Take `NCCCCCCN`: the compound was classed as inactive in experiment [1], in [2], in experiment [3], in experiment [4], in experiment [18] and in [6]. Besides, the compound was classed as inactive in experiment [7], in experiment [20], in [8], in experiment [9], in experiment [10] and in experiment [11]. Further, the result in experiment [12], in experiment [14], in [15], in experiment [16], in experiment [17] and in experiment [19] was inactive.

The values are drawn from PubChem BioAssay (EPA / NIEHS).
